# Test results: ChEMBL document CHEMBL1961873, “Compounds: GSK PKIS; Assays: Nanosyn kinase panel” (2012)
# How the values were obtained:
# [1] = target: Tyrosine-protein kinase SYK (Homo sapiens) (UniProt P43405); settings: at 1 µM
# [2] = target: T1, Tyrosine-protein kinase Tec (Homo sapiens) (UniProt P42680); settings: at 0.1 µM
# T1 sequence (whole entry): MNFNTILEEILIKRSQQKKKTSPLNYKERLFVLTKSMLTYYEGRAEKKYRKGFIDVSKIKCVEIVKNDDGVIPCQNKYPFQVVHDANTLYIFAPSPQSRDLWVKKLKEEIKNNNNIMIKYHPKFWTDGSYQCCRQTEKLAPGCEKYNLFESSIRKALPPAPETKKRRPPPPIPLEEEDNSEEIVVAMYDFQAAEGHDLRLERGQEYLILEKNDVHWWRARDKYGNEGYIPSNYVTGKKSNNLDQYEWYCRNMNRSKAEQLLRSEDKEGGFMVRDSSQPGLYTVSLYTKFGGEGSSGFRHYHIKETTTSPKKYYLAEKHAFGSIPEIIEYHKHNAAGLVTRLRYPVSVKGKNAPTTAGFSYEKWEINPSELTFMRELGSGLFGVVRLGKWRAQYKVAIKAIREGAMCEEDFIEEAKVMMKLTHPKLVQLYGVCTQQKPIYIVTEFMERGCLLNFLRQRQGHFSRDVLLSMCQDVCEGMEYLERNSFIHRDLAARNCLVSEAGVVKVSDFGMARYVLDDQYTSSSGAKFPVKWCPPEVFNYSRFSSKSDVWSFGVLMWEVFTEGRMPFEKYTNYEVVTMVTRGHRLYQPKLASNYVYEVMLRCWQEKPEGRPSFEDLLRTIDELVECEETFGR
# [3] = target: T1, Tyrosine-protein kinase Tec (Homo sapiens); settings: at 1 µM
# [4] = target: Angiopoietin-1 receptor (Homo sapiens) (UniProt Q02763); settings: at 0.1 µM
# [5] = target: Angiopoietin-1 receptor (Homo sapiens) (UniProt Q02763); settings: at 1 µM
# [6] = target: T2, Non-receptor tyrosine-protein kinase TNK1 (Homo sapiens) (UniProt Q13470); settings: at 0.1 µM
# T2 sequence (whole entry): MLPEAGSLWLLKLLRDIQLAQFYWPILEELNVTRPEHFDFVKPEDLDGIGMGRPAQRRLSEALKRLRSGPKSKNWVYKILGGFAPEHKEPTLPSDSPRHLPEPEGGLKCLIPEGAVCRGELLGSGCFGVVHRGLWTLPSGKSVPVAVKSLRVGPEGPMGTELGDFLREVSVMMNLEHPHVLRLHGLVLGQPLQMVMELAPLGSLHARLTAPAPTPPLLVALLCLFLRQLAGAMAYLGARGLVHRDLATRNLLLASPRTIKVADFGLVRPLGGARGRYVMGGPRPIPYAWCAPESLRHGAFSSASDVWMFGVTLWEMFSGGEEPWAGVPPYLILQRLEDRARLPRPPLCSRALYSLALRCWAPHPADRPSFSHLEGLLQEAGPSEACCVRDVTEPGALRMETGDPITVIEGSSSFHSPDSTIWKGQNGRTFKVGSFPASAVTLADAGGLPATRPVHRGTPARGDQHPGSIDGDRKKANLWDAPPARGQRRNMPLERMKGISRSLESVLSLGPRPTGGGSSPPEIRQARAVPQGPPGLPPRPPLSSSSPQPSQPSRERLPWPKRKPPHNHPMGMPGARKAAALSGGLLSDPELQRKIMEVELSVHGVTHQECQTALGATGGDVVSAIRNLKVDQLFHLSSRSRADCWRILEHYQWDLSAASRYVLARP
# [7] = target: T2, Non-receptor tyrosine-protein kinase TNK1 (Homo sapiens); settings: at 1 µM
# [8] = target: Activated CDC42 kinase 1 (Homo sapiens) (UniProt Q07912); settings: at 0.1 µM
# [9] = target: Activated CDC42 kinase 1 (Homo sapiens) (UniProt Q07912); settings: at 1 µM
# [10] = target: High affinity nerve growth factor receptor (Homo sapiens) (UniProt P04629); settings: at 0.1 µM
# [11] = target: High affinity nerve growth factor receptor (Homo sapiens) (UniProt P04629); settings: at 1 µM
# [12] = target: BDNF/NT-3 growth factors receptor (Homo sapiens) (UniProt Q16620); settings: at 0.1 µM
# [13] = target: BDNF/NT-3 growth factors receptor (Homo sapiens) (UniProt Q16620); settings: at 1 µM
# [14] = target: NT-3 growth factor receptor (Homo sapiens) (UniProt Q16288); settings: at 0.1 µM
# [15] = target: NT-3 growth factor receptor (Homo sapiens) (UniProt Q16288); settings: at 1 µM
# [16] = target: T3, Tyrosine-protein kinase TXK (Homo sapiens) (UniProt P42681); settings: at 0.1 µM
# T3 sequence (whole entry): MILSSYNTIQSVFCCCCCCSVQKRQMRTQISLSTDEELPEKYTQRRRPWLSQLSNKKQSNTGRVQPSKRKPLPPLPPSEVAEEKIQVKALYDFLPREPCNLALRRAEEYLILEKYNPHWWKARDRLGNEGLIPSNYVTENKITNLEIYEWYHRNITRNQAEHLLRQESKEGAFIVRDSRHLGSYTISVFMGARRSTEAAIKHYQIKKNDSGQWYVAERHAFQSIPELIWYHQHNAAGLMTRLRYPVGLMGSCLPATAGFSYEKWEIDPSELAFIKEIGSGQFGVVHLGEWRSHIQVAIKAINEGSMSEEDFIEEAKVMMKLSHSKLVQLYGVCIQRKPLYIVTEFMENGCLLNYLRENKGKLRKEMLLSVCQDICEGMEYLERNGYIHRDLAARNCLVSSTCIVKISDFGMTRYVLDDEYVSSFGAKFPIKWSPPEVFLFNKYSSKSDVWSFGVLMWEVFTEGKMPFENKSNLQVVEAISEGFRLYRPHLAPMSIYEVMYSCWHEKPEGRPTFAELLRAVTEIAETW
# [17] = target: T3, Tyrosine-protein kinase TXK (Homo sapiens); settings: at 1 µM
# [18] = target: Non-receptor tyrosine-protein kinase TYK2 (Homo sapiens) (UniProt P29597); settings: at 0.1 µM;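 also: each value is a mean of the inhibition readings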
# [19] = target: T4, Dual specificity protein kinase TTK (Homo sapiens) (UniProt P33981); settings: at 1 µM;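 also: reported figures are mean TTK inhibition at 1 µM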
# T4 sequence (whole entry): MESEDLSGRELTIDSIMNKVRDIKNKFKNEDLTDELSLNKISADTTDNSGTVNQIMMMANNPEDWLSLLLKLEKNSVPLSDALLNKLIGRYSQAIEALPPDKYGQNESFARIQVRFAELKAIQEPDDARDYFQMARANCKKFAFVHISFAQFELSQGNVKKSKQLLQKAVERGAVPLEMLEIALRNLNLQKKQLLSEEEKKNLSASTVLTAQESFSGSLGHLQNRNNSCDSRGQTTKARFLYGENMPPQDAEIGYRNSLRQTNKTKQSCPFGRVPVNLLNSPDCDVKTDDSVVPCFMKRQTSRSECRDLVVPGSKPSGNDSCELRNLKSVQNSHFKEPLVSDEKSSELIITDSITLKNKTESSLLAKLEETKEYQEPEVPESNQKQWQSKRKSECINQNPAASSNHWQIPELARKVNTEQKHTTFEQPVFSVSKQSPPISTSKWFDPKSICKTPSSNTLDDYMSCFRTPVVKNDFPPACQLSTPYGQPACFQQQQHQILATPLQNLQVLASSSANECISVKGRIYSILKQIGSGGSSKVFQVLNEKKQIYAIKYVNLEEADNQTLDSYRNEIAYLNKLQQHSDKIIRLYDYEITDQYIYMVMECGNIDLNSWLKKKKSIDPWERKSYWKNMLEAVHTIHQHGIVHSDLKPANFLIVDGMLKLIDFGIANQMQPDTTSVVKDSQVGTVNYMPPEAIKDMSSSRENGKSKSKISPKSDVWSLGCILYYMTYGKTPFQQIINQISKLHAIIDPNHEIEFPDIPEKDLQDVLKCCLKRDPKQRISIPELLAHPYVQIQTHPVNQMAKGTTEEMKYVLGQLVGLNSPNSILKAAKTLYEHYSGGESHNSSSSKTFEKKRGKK
# [20] = target: T5, Aurora kinase A (Homo sapiens) (UniProt O14965); settings: at 0.1 µM;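 also: each reported value is a mean percent inhibition of Aurora-A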
# T5 sequence (whole entry): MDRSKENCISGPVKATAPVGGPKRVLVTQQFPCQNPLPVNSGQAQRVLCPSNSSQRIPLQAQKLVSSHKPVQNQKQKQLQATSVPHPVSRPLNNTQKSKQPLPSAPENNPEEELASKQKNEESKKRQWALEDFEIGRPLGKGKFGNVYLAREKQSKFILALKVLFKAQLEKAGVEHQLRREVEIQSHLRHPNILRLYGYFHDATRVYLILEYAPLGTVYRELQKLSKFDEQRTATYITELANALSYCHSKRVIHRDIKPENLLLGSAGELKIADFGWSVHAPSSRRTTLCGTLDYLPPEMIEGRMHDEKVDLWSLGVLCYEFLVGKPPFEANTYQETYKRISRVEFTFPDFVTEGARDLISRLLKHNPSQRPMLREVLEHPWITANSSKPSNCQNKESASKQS
# NT-3 growth factor receptor (Homo sapiens), sequence (Q16288 32-839 limits assumed): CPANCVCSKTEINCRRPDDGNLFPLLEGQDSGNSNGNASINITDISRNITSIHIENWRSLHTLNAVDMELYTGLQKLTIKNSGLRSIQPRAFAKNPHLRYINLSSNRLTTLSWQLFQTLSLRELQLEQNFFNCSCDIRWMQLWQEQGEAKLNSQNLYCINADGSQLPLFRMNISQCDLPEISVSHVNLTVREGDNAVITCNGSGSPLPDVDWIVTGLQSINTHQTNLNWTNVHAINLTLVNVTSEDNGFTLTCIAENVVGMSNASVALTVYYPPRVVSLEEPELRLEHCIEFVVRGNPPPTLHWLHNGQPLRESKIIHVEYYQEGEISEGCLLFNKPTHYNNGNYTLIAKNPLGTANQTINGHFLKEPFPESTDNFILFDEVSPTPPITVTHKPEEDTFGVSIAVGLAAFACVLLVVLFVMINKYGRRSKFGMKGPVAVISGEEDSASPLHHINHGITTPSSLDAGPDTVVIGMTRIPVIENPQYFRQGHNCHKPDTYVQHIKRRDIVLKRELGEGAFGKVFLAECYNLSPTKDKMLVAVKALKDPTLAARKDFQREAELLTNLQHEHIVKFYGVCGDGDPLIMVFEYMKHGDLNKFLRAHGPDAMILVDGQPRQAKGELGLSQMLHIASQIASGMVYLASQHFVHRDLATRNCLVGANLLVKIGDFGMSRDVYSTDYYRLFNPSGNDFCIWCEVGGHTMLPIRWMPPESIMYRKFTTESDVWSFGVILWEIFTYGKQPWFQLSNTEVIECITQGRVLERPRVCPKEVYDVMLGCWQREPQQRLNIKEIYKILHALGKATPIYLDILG
# Activated CDC42 kinase 1 (Homo sapiens), sequence (Q07912 whole entry, looked up): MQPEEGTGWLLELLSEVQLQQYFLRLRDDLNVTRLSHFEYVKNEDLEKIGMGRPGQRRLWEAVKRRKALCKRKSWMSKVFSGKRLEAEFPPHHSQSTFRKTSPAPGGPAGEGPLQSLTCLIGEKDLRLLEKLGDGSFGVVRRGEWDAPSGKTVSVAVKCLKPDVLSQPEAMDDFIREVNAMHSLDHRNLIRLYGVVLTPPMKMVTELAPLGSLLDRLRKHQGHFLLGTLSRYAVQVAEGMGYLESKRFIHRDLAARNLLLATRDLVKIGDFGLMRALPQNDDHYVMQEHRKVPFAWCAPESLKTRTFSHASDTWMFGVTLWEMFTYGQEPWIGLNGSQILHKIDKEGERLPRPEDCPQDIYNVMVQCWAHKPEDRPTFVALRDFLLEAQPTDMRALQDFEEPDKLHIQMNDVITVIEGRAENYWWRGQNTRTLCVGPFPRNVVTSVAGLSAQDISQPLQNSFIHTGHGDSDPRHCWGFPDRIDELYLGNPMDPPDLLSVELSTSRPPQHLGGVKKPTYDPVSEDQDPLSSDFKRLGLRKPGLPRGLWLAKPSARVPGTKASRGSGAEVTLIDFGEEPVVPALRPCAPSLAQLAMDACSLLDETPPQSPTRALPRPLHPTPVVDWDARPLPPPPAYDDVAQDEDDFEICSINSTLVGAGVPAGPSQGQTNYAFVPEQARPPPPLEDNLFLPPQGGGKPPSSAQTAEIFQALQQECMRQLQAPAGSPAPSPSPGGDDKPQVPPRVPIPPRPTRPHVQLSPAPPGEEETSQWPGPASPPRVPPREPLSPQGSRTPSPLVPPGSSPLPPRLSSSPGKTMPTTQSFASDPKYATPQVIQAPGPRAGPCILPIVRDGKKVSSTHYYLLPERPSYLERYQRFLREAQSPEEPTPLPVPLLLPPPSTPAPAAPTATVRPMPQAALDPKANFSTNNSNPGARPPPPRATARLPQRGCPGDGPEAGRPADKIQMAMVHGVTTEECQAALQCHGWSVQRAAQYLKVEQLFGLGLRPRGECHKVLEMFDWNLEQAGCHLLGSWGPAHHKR
# High affinity nerve growth factor receptor (Homo sapiens), sequence (P04629 33-796 limits assumed): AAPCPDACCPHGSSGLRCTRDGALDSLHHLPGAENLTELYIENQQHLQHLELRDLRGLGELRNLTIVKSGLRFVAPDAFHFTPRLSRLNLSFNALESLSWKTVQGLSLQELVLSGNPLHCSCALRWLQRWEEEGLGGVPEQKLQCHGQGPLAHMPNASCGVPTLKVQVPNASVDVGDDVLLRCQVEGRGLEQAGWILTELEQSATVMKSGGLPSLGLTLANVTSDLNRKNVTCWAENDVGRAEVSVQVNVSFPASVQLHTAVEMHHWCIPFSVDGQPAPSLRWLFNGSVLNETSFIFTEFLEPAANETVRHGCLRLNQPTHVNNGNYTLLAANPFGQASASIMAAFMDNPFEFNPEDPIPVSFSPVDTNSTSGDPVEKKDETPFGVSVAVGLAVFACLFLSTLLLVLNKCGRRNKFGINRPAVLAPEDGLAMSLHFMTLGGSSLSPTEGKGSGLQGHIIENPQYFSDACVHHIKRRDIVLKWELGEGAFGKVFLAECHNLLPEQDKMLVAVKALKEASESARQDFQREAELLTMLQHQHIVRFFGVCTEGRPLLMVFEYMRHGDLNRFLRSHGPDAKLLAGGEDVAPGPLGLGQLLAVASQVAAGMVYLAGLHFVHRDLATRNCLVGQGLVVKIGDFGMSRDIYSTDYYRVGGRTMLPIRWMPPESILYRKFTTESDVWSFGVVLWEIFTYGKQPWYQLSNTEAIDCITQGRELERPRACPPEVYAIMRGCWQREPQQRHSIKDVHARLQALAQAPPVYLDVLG
# BDNF/NT-3 growth factors receptor (Homo sapiens), sequence (Q16620 32-822 limits assumed): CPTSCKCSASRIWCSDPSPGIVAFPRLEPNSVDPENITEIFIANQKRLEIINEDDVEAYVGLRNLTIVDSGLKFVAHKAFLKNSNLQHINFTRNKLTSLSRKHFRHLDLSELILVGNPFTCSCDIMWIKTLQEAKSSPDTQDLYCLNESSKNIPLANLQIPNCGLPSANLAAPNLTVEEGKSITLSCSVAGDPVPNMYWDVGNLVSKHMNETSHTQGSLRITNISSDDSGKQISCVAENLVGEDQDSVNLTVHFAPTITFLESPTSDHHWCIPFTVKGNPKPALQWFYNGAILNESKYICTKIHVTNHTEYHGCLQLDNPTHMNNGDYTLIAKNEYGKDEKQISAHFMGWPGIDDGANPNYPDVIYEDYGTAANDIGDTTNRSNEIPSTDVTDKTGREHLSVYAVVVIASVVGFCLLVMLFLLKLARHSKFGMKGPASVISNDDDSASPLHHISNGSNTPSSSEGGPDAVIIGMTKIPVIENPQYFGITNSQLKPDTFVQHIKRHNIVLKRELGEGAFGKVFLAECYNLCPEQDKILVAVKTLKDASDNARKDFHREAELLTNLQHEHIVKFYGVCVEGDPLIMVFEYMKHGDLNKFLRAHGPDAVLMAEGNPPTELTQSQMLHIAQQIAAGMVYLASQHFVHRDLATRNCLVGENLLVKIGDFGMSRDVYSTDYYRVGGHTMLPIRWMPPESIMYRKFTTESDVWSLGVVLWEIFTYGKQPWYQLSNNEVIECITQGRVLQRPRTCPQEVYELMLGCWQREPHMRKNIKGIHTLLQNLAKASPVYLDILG
# Non-receptor tyrosine-protein kinase TYK2 (Homo sapiens), sequence (P29597 whole entry): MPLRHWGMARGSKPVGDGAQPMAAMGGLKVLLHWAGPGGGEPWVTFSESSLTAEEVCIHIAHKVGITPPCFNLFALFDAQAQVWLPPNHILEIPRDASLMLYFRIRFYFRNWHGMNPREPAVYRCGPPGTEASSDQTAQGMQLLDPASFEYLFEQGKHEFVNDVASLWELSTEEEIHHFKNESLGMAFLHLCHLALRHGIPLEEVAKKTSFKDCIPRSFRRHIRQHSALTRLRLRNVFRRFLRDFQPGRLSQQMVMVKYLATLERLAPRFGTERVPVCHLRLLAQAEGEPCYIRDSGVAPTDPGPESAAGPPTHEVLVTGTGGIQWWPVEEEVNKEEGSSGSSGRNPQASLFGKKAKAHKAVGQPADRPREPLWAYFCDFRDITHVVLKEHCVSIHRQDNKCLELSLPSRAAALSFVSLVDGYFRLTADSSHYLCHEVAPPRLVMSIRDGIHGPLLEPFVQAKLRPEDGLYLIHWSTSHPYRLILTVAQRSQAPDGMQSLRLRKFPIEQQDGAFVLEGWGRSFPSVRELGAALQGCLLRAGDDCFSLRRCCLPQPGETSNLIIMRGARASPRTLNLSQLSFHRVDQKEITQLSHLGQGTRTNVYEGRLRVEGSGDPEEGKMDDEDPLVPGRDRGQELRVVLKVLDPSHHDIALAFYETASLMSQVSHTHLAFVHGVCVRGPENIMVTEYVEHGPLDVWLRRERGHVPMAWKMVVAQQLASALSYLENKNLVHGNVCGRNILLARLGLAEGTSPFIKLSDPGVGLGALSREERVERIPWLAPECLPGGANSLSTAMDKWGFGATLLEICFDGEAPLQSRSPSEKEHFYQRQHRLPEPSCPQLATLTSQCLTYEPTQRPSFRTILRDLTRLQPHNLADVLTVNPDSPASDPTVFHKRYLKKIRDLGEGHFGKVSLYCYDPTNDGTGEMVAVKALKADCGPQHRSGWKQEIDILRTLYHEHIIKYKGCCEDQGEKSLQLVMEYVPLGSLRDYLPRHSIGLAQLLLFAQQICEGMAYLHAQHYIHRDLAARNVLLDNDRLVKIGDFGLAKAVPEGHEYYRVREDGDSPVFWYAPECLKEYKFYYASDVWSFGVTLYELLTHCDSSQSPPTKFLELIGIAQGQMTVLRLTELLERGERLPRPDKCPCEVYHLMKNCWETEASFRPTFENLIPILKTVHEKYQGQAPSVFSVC
Structure (SMILES),inhibition [1] [%],inhibition [2] [%],inhibition [3] [%],inhibition [4] [%],inhibition [5] [%],inhibition [6] [%],inhibition [7] [%],inhibition [8] [%],inhibition [9] [%],inhibition [10] [%],inhibition [11] [%],inhibition [12] [%],inhibition [13] [%],inhibition [14] [%],inhibition [15] [%],inhibition [16] [%],inhibition [17] [%],inhibition [18] [%],inhibition [19] [%],inhibition [20] [%]
NS(=O)(=O)c1ccc(N/N=C2\C(=O)Nc3ccc4ncccc4c32)cc1,22.4,8.53,38.3,5.02,11.5,14.6,56.8,1.85,8.38,6.88,50.4,21.5,72,26.7,78.5,5.15,26.9,7.29,67.6,27.3
CC(=O)NCc1cccc(C#Cc2cncnc2Nc2ccc(OCc3cccc(F)c3)c(Cl)c2)c1,2.55,0.58,0.89,0.95,4.38,-1.56,-1.3,-0.45,-0.03,1.25,1.37,0.64,2.98,0.24,4.11,2.29,-2.24,0.84,-8.1,1.59
CNC(=O)c1cncc(/C=C/c2ccccc2Cl)c1,0.31,2.56,10.2,-0.85,4.09,2.57,27.7,0.2,5.7,-5.21,-0.75,-1.43,2.71,-1.83,3.94,4.15,16,2.63,5.89,1.14
COc1ccc(-c2oc3ncnc(N)c3c2-c2ccc(NC(=O)Nc3cc(C(F)(F)F)ccc3F)cc2)cc1,-8.92,5.43,14,79.3,86.1,21,85.3,4.09,9.81,71.1,98.4,88.4,101,87.2,98.5,3.68,8.48,-5.26,14.6,1.73
NC(=O)c1sc(-n2cnc3ccc(C(F)(F)F)cc32)cc1OCc1ccccc1Br,0.09,2.5,2.78,2.27,3.55,1.47,9.04,0.36,0.65,4.01,1.97,4.43,2.79,4.04,4.67,1.39,-0.88,-4.87,9.08,2.74
Cc1cccc(Nc2ncc(-c3ccccc3)o2)c1,2.98,6.33,4.84,5.06,4.9,1.78,4.17,1.1,3.4,0.19,6.23,3.27,11.7,1.16,12.2,7.08,5.35,1.38,6.17,2.74
Cc1cccc2c1NC(=O)/C2=N\Nc1ccc(S(N)(=O)=O)cc1,-1.74,5.22,7.22,1.65,1.24,2.15,5.82,1.06,1.59,4.96,1.49,2.26,1.7,0.44,6.52,4.98,6.66,-2.96,9.17,3.73
